Assay outcomes deposited in PubChem BioAssay by National Center for Advancing Translational Sciences (NCATS).
Hits are enriched below; roughly 21% of the tested compounds scored in any of these assays.
HCMV antiviral = blocks human cytomegalovirus replication | activity change, negative = inhibition, % at 57.5 µM | HFF cells, HCMV-luciferase reporter, 72 h; stronger effect = lower value | 4.5% of 410,000 active | AID 1259415; in the data active means activity change below about -60%; inconclusive means no clear call, values can overlap the other calls; inactive means above about -39%; further: on the % scale 0 is the no-effect control and ±100 the full control effect
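Two-dose cell screen: HFF monolayers treated with compounds and infected with luciferase-expressing HCMV at 1 PFU/cell, 72 h at 37C, then lysed for luciferase measurement.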
Shiga inhibitor = blocks Shiga toxin action in Vero cells; 9.2% of 290,000 active; inhibition, % at 38.7 µM; Vero cells, Shiga toxin protein synthesis inhibition reporter; in the data active means inhibition mostly above about 28%, no sharp cut-off; inactive means mostly below about 43%; further: 0% is about no effect
Pf growth 96h = inhibits malaria parasite growth, 96 h; 6.9% of 320,000 active; P. falciparum luciferase reporter growth, 96 h; Potency, µM (highest dose often 28.7 µM), inactives show top-dose activity change, negative = inhibition, most hits filed as inhibitors; AID 504834; further: potency means the concentration at half of the fitted maximal effect; on the % scale 0 is the no-effect control and ±100 the full control effect
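Two-generation exposure (96 h) targets delayed-death phenotype. Reporter parasites carrying integrated firefly luciferase, in red cells at 2% hematocrit and 0.05% parasitemia final, kept at 37 C, 5% CO2; luminescence loss indicates inhibition.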
Cycloheximide cs = counter-screen for Shiga toxin inhibitors: cycloheximide protein synthesis inhibition. cell reporter, cycloheximide protein synthesis inhibition counterscreen. max response, %. 12% of 300,000 active. AID 2314; in the data active means max response mostly above about 13%, no sharp cut-off; inactive means mostly below about 14%; further: read at 38.3 µM for the half of the compounds with a filed dose; 0% is about no effect
Pf growth 48h = P. falciparum growth inhibition at 48 hours (one generation); P. falciparum luciferase growth in erythrocytes, 48 h; Potency, µM (top dose mostly 28.7 µM), without a hit: at the highest dose activity change, negative = inhibition, actives largely listed as inhibitors; 5.9% of 310,000 active; AID 504832; further: potency means the concentration at half of the fitted maximal effect; on the % scale 0 is the no-effect control and ±100 the full control effect
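Growth was read as firefly luciferase luminescence after a 48 h, 37 C, 5% CO2 exposure of compounds to reporter-bearing P. falciparum cultures (0.1% parasitemia, 2% hematocrit final) in Albumax-supplemented RPMI 1640.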
HCV inhibitor = HCV inhibition. Huh7.5.1 HCVcc-Cre infection, luciferase reporter, 44 h. Potency, µM (doses to about 41.8 µM), inactives show at the top dose activity change, negative = inhibition, most hits filed as inhibitors. 3.4% of 340,000 active; further: potency means the concentration at half of the fitted maximal effect; on the % scale 0 is the no-effect control and ±100 the full control effect
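Compounds are dispensed onto cells plated 4 h earlier at 1,000 per well, with HCVcc-Cre virus (about 0.5 moi) added next. Following 44 h of culture, luminescent signal is measured for 15 sec after 15 min with substrate at room temperature.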
Numbers without * were called inactive; i = inactive; ? = inconclusive; nt = no result given; [ ] = remark or other dose. Unless noted, the call rests on the fitted dose curve; in most records, active means well fitted inhibition curve with a large enough effect; inconclusive means small, poorly fitted or top-dose-only effect, or another doubt; inactive means no such curve, though single readings can be large or run the other way.

SMILES	HCMV antiviral	Shiga inhibitor	Pf growth 96h	Cycloheximide cs	Pf growth 48h	HCV inhibitor
O=C(NC1CCCC1)c1ccc2c(=O)n(Cc3ccccc3)c(SCc3ccccc3F)nc2c1	-28	nt	nt	nt	nt	nt
COc1cc(NC(=O)c2ccc(S(=O)(=O)N(C)c3ccccc3OC)cc2)cc(OC)c1	-23	nt	nt	nt	nt	11µM*
O=C(Nc1ccc(N2CCOCC2)c(Cl)c1)c1ccc([N+](=O)[O-])o1	-102*	17	14%	19*	10µM*	11µM*
O=C1c2cccnc2C(=O)N1CO	-32	1	0%	2	29%	-9%
COCC1CCN(C(=O)c2ccc3oc(Cc4ccc(Cl)cc4)nc3c2)C1 (stereo not drawn)	-12	nt	nt	nt	nt	-10%
CCOc1ncccc1C(=O)Oc1ccc2c(c1)OCO2	-15	33	1%[5.75 µM]	9	?	17%
COc1ccc(CN2CCC(N3CCC(C(=O)N4CCOCC4)CC3)CC2)c(F)c1	-30	12	10µM*	-1	11%	-21%
Cn1cc(CN2CCCC(CO)(Cc3ccccc3)C2)cn1 (stereo not drawn)	-21	-10	33%[5.75 µM]	-2	25%	15%
CCCc1cc(=O)oc2c3c(cc(OCC(=O)N[C@@H](C)C(=O)O)c12)OC(C)(C)CC3	-31	1	-3%	-2	-1%	20%
CCN(CC)c1ccc(/C=C2\C(=O)NC(=S)N(C)C2=O)o1	2	110*	76%	45*	116%	-25%
O=C(Nc1cccc(S(=O)(=O)NCc2ccco2)c1)c1ccc(Cl)cc1	-8	nt	nt	nt	nt	?
O=C(Oc1ccccc1)N1CCOCC1	-19	-11	?	-3	-2%	-13%
COc1cc2c(c(OC)c1OC)-c1ccc(NC(=O)c3ccc(F)cc3)c(=O)cc1[C@@H](NC(C)=O)CC2	-22	6	?	3	?	?
COC(=O)c1c(-c2cccc3ccccc23)csc1NC(=O)Cc1ccc(OC)c(OC)c1	?	-6	2.6µM*	-3	nt	5.6µM*
CCn1c(SCC(=O)Nc2ccc(NC(C)=O)cc2)nc2c1c(=O)n(C)c(=O)n2C	32	1	15%	-3	24%	9%
O=C1C2C3C=CC(CC3)C2C(=O)N1c1ccc(Cl)cc1 (stereo not drawn)	-15	nt	?	-1	?	-17%
COCc1cccc(C2=CC(=O)C[C@H](c3ccc(F)cc3)C2)c1	10	nt	?	nt	2.3µM*	-19%
CN(C)c1ccnc2sc(C(=O)NCc3ccccc3)c(N)c12	-23	56	-30%	21	?	13µM*
CCOC(=O)c1cc2cc(OC)ccc2nc1C	-38	88*	?	16*	25%	?
Cc1ccc(Nc2nc(-c3sc(N)nc3C)cs2)cc1	58	46*	-12%	40*	28%	-9%
NNC(=O)CCn1c2ccccc2c2ccccc21	-7	-6	?	4	14%	7%
O=C1C(n2ccc3ccccc32)c2cc(Cl)ccc2N1Cc1ccc(Cl)nc1 (stereo not drawn)	-31	nt	nt	nt	nt	nt
CC(C)(C)c1ccc(-n2ncc3c2CCCC3NC(=O)CN2CCCC2=O)cc1 (stereo not drawn)	-67*	-8	13µM*	2	18%	10µM*
CN(c1ccccc1)c1nc(N)c([N+](=O)[O-])c(Nc2ccccc2F)n1	5	11	?	19*	-17%	5.6µM*
Cc1sc(NC(=S)NC(=O)CCc2ccccc2)c(C(N)=O)c1C	-83*	11	48%	-1	24%	?
SMILES	HCMV antiviral	Shiga inhibitor	Pf growth 96h	Cycloheximide cs	Pf growth 48h	HCV inhibitor
NC(=O)C(=O)NN=C1CCC(c2ccccc2)CC1 (stereo not drawn)	-32	15	-6%	9	-14%	5%
Nc1c(C(=O)Nc2ccc(F)cc2)sc2nc(-c3ccco3)ccc12	-14	67	-15%	32*	-20%	?
CC(=O)c1c(C)[nH]c(C2=NNC(=NC(C)(C)C)SC2)c1C	73	82*	2.6µM*	29*	0%	5%
CN(C(=O)c1cccc(NC(=O)Cc2ccc(NC(=O)C3CCCN(C(=O)C4CCC4)C3)cc2)c1)C1CCCC1 (stereo not drawn)	-10	nt	nt	nt	nt	?
CCn1cc(CCC(=O)NCc2ccccc2OC)c2ccccc21	3	17	?	1	0%	10µM*
O=C(Nc1nc2cc3c(cc2s1)OCCO3)c1ccc([N+](=O)[O-])o1	-4	45*	8.3µM*	48*	-15%	-4%
Cc1cn(C)c(CC(=O)Nc2cccc(C#N)c2)c1C(=O)O	5	nt	nt	nt	nt	nt
Fc1ccc(C2CC(c3ccc(F)cc3)n3ncnc3N2)cc1 (stereo not drawn)	6	-13	-25%	10	?	2%
CC(=O)Cc1nsc(Nc2ccc(Cl)cc2)n1	45	86*	30%	61*	94%	-24%
Oc1ccccc1C=NCc1ccccc1	nt	nt	?	nt	-27%	nt
CSc1ccc(/C=N/NC(=O)c2cccs2)cc1	55	66*	?	52*	-46%	0%
CN(C)c1ccc(CN(C(=O)c2ccccc2Br)C2CCS(=O)(=O)C2)cc1 (stereo not drawn)	-13	35*	13µM*	10*	-13%	3%
Cc1ccc(NC(=S)NNC(=O)c2ccccc2O)c(C)c1	-4	97*	-3%[5.75 µM]	33*	?	-15%
CN(CC(=O)Nc1ccccc1-c1ccccc1)C1CCCCC1	?	1	106%	-3	?	?
COC(=O)c1cccc(NC(=O)Nc2ccc(Cl)c(Cl)c2)c1	-101*	59*	?	38*	?	nt
CCOC(=O)/C(=C/C=C1\Sc2cc(OCC)c(OCC)cc2N1CC)C(C)=O	-5	11	-2%	-2	7.4µM*	?
O=C1OCC2=C1C(c1ccc(F)cc1)c1cc3c(cc1N2)OCO3 (stereo not drawn)	-93*	-7	33%	-5	8%	?
COc1ccc2nc(SCC(=O)/C(C#N)=C(\C)N)[nH]c2c1	122	97*	i	47*	92%	2%
CCC(SC1=N/C(=C/c2ccccc2)C(=O)N1c1ccccc1)C(=O)Nc1cc(C)on1 (stereo not drawn)	-16	-11	10%	-2	5.9µM*	?
COCCN(C(=O)CCC(=O)Nc1cc(C)on1)C(C(=O)NC(C)(C)C)c1ccc(OC)cc1 (stereo not drawn)	?	3	-6%	-4	-1%	16%
Cc1cc(C)n(-c2nc(-c3ccccc3)cs2)n1	177	112*	nt	35	143%	?
Cc1cc(SCC(=O)Nc2ccccc2)n2ncc(-c3ccccc3)c2n1	-30	8	?	-1	?	?
CC12CCC=CC1C(c1ccc(C(F)(F)F)cc1)N(Cc1ccccc1)C2=O (stereo not drawn)	nt	-14	nt	0	nt	nt
COc1ccc(/C=C2\CCCC3C2=NN(C(=O)COC(=O)CNC(=O)c2ccccc2)C3c2ccc(OC)cc2)cc1 (stereo not drawn)	34	-3	?	-5	nt	0%
